# Source: PubChem BioAssay AID720526 (National Center for Advancing Translational Sciences (NCATS), 2013)
# Inconclusive results are not listed. Entries that show only a call come without a potency. Active and inactive are the calls of the source. The call rests on the fitted dose curve; in most records, active means well fitted activation curve with a large enough effect; inconclusive means small, poorly fitted or top-dose-only effect; inactive means no such curve, though single readings can be large or run the other way.
# Assay: qHTS Assay for NPC1 Promoter Activators: Hit Validation Using Renila Luciferase Read-Out for NPC1
# Conditions: Huh7 NPC1 promoter-luciferase reporter, luminescence, 24 h; series mostly up to 76.9 µM
# Procedure, shortened: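 Luciferase reporter read-out: promoter activation measured by luminescence after 10 min with detection reagent at room temperature. Cells were Huh7 with a stable NPC promoter-luciferase construct, treated 24 h at 37 deg C.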
# Potency means the concentration at half of the fitted maximal effect.
row,Compound,Potency
1,OCCC1CN(Cc2nc3ccccc3s2)CCN1C1CCCC1 (stereo not drawn),inactive
2,NC(=O)C(=O)NN=C1C2CC3CC(C2)CC1C3,inactive
3,CCOCC(=O)Nc1c(C(=O)Nc2ccc3c(c2)OCCO3)oc2ccccc12,inactive
4,CC(=O)[C@@H]1[C@@H](C(=O)c2ccc(C)cc2)[C@]2(C(=O)Nc3ccccc32)[C@H]2C=Cc3cc(F)ccc3N12,inactive
5,COCCNC(=O)Cn1nc(-c2ccccc2)c2ccccc2c1=O,inactive
6,Cc1ccc(C(=O)Nc2nnc(S(=O)(=O)N3CCOCC3)s2)cc1,inactive
7,O=S(=O)(c1cccs1)N1CCN(c2ncccn2)CC1,inactive
8,CC(=O)c1c(C)[nH]c(C(=O)Nc2cccc(S(=O)(=O)N(C)C)c2)c1C,23.2 µM (active)
9,Cc1ccc(S(=O)(=O)/N=C(/Nc2ccccn2)c2ccc(Cl)cc2)cc1,11.6 µM (active)
10,Cc1ccccc1NC(=O)CSc1ccc(-c2cccnc2)nn1,inactive
11,CC(Sc1nnc(C(F)(F)F)n1C)C(=O)Nc1ccc(S(N)(=O)=O)cc1 (stereo not drawn),inactive
12,Cc1cc(C)c2c(N)c(C(=O)Nc3ccc([N+](=O)[O-])cc3)sc2n1,inactive
13,O=C(COC(=O)c1ccc(-c2nnc(-c3ccccc3)o2)cc1)c1ccccc1,inactive
14,COc1ccc(NC(=O)CSc2ccc([N+](=O)[O-])cc2)cc1S(=O)(=O)N1CCOCC1,inactive
15,COC(=O)Nc1nc2ccc(Br)cc2s1,inactive
16,CC1CC(C)CN(CC(=O)N2CCOCC2)C1 (stereo not drawn),inactive
17,C=CCOC(=O)N1CCN(c2cccc(C(F)(F)F)c2)CC1,inactive
18,COc1ccc(C(=O)OCC(=O)N2CCCC2=O)c(OC)c1,inactive
19,CCOc1cc(C(=O)N=c2sccn2C)ccc1OC(F)F,inactive

row,Compound,Potency
1,O=C(CSc1nccn1Cc1ccco1)Nc1ccccc1F,36.8 µM (active)
2,Cc1ccc(NC(=O)c2c(O)c3ccccc3n(C)c2=O)nc1,inactive
3,C=CCn1c(C)nnc1SCC(=O)Nc1nccs1,inactive
4,Cc1ccc(N(O)C(=O)NCCCCNC(=O)N(O)c2ccc(C)cc2)cc1,inactive
5,O=C(CSc1nnc(-c2ccccn2)o1)Nc1ccccc1F,inactive
6,O=C(NC1CCCC1)C(c1ccc(F)cc1)N(C(=O)c1csnn1)c1ccccc1 (stereo not drawn),inactive
7,CC(C)(C)C(=O)NC(=S)Nc1ccccc1F,inactive
8,O=C(CSc1nnc(-c2ccccn2)o1)Nc1ccccc1Cl,inactive
9,Cc1ccc2c(c1)sc1nc(=O)n(-c3ccccc3)c(=O)n12,inactive
10,O=C(CCCOc1ccc(Cl)cc1)N1CCCCC1,inactive
11,COCC1CCN(C(=O)c2ccc3oc(Cc4ccccc4)nc3c2)C1 (stereo not drawn),inactive
12,O=C(C1COc2ccccc2O1)N1CCN(S(=O)(=O)c2ccccc2)CC1 (stereo not drawn),inactive
13,O=C(CCS(=O)(=O)c1ccccc1)Nc1ccc(-c2nc3ccccc3s2)cc1,inactive
14,O=C(Nc1ccc(-c2nc3cccnc3s2)cc1)c1ccc(Cl)nc1,inactive
15,CN(C)C(=O)[C@H]1C[C@H]1[C@@H](O)[C@H](CO)NC(=O)[C@H](COCc1ccccc1)NC(=O)OC(C)(C)C,inactive
16,Cc1ccc(C#N)c(SCC(=O)Nc2nccs2)n1,inactive
17,CCCc1cc(C(=O)Nc2ccccc2SC)no1,inactive
18,O=C(N/N=C/c1ccc(-c2ccc(Br)cc2)o1)c1ccc2c(c1)OCO2,inactive
19,CC(=O)NC(=S)Nc1ccc2oc(-c3cc(F)c(F)cc3Cl)nc2c1,inactive
